Screens (PubChem)
Compounds with a hit are over-represented: about 11% of the library has one in this group of screens.
Tau ThT inhib = qHTS for Inhibitors of Tau Fibril Formation, Thioflavin T Binding | recombinant tau K18 P301L, heparin-induced fibrillization, ThT fluorescence | Potency, µM (doses to about 57.4 µM), for inactives: at the top dose activity, negative = inhibition, actives largely listed as inhibitors | 270,000 compounds, 2.1% hits | Microtubule-associated protein tau (Homo sapiens), P10636; note: potency is the fitted concentration of half-maximal effect; nearly all actives have a fitted effect of over 55% in size
Target sequence (P10636 561-689 P618L limits assumed): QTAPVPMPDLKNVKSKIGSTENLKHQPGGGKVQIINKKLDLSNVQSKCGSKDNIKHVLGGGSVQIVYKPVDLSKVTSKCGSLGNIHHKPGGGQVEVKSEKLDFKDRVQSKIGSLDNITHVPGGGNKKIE
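K18 P301L tau (15 uM + 0.24 uM Alexa 594-tagged), heparin 20 uM, NaOAc pH 7, 6 h 37 C; ThT 30 uM, 1 h RT, ex 450/em 510 nm.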
G9a inh = qHTS Assay for Inhibitors of Histone Lysine Methyltransferase G9a; Histone-lysine N-methyltransferase EHMT2 (Homo sapiens), Q96KQ7; G9a H3K9 monomethylation, AlphaScreen, 2 h; Potency, µM (top dose mostly 102 µM), for the others: at the top dose activity, negative = inhibition, most hits filed as inhibitors; 350,000 compounds, 8.8% hits; note: potency is the fitted concentration of half-maximal effect; nearly all actives have a fitted effect of over 75% in size
Target sequence (Q96KQ7 913-1193 limits assumed): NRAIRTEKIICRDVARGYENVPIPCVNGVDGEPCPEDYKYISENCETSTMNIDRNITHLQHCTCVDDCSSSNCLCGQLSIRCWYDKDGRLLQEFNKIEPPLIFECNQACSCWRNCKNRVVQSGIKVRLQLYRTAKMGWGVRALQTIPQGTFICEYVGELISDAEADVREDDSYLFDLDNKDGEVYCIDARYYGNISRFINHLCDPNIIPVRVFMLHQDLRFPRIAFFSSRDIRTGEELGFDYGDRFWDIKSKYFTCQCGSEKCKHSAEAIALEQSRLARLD
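Enzyme 20 nM + cpd, 15 min RT; add b-H3K9 pep 500 nM / SAM 20 uM; 2 h RT; anti-H3K9me1 Ab 0.5 ug/mL + SA donor / anti-rabbit acceptor beads 20 ug/mL each, 10 min; AlphaScreen read.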
Tau fibril FP = qHTS for Inhibitors of Tau Fibril Formation, Fluorescence Polarization | 280,000 compounds, 0.39% hits | Potency, µM (top dose mostly 57.7 µM), without a hit: at the highest dose activity, negative = inhibition, actives largely listed as inhibitors | K18 P301L tau heparin fibrillization, Alexa594 FP, 6 h | Microtubule-associated protein tau (Homo sapiens), P10636; note: potency is the fitted concentration of half-maximal effect; nearly all actives have a fitted effect of over 55% in size
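Quantitative HTS format: compounds meet 15 uM recombinant K18 P301L tau and Alexa 594-tau tracer in 100 mM sodium acetate pH 7; 20 uM heparin triggers fibrillization at 37 C over 6 hr; FP gives the signal.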
Sfp inh = qHTS Assay for Inhibitors of Bacillus subtilis Sfp phosphopantetheinyl transferase (PPTase); Biochemical Sfp PPTase activity, qHTS; Potency, µM, inactives show largest response in the series, negative = inhibition, actives largely listed as inhibitors; 4'-phosphopantetheinyl transferase ffp (Bacillus subtilis), Q9F4F7; AID 1490, 2009; 310,000 compounds, 3.5% hits;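 note: the enzyme is Sfp with the accession as filed and its product quenches rhodamine fluorescence; potency is the fitted concentration of half-maximal effect; 0% = enzyme reaction without inhibitor and -100% = no enzyme wells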
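Reaction rates are the 30-min fluorescence difference (ex 525, em 598 nm) in wells containing 15 nM Sfp, 5 uM rhodamine-CoA and 12.5 uM BHQ-2-YbbR at pH 7.6 with 10 mM MgCl2.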
Tau fluor cs = Counterscreen qHTS for Inhibitors of Tau Fibril Formation, Fluorescence Polarization | Potency, µM (series often up to 57.7 µM), inactives show at the top dose activity change, negative = decrease | 280,000 compounds, 0.93% hits | tau K18 P301L Alexa594 fluorescence, heparin fibrillization; note: potency is the fitted concentration of half-maximal effect; nearly all actives have a fitted effect of over 55% in size
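Human tau K18 P301L (15 uM unlabeled, 0.24 uM Alexa 594-labeled) in 100 mM sodium acetate pH 7 with 20 uM heparin, 6 hr at 37 C. ThT 30 uM added, 1 hr ambient; Alexa 594 FP and total fluorescence read at 555/632 nm.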
FBPA coupling cs = qHTS Assay for Inhibitors of Fructose-1,6-bisphosphate Aldolase from Giardia Lamblia: Coupling assay counterscreen; 290,000 compounds, 0.67% hits; coupling enzyme system counterscreen, AmpLite Red fluorescence; activity change, negative = inhibition, % at 58.2 µM, hits read low; in the data active = activity change below about -30%
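Final compound at 57.5 uM, incubated 10 min at RT with coupling enzyme reagent (glyceraldehyde-3-phosphate), then 20 min with substrate and AmpLite Red detection. Fluorescence read at 525/598 nm; tests interference with the coupling assay, not aldolase inhibition.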
The depositor's hits bear a star; ? = inconclusive; . = not tested or not shown; [ ] = another dose, or the depositor's remark. Unless noted, calls come from the whole dose curve; as a rule, active = well fitted curve in the direction sought with a large enough effect; inconclusive = small, poorly fitted or top-dose-only effect, or another doubt; inactive = no such curve, though single readings can be large; an effect the other way counts as inactive or inconclusive. Unless noted, % is set by controls: 0 for no effect and ±100 for the full control effect.

SMILES	Tau ThT inhib	G9a inh	Tau fibril FP	Sfp inh	Tau fluor cs	FBPA coupling cs
COc1ccc2oc(=O)c(-c3csc(-c4ccc(Br)cc4)n3)cc2c1	6%	0%[59 µM]	-11%	.	-10%	.
Cc1cccc(N2CCN(C(=O)CSCc3ccc(F)cc3)CC2)c1C	?	14%[59 µM]	2%	.	-2%	.
Cc1cccc(OCc2nc(CC(=O)Nc3ccc(C)cc3C)cs2)c1	-11%	14%[59 µM]	6%	.	-6%	.
CN(C1CCCCC1)S(=O)(=O)Cc1ccccc1	-16%	32µM*	-5%	?	1%	2
CCOc1ccc(-n2ccn(CC(=O)NCCc3ccccc3)c(=O)c2=O)cc1	.	9%[0.501 µM]	.	.	.	.
O=C(c1ccc2c(c1)N(Cc1cccc(Cl)c1)C(=O)c1ccccc1S2=O)N1CCN(c2cccc(C(F)(F)F)c2)CC1 (centres undefined)	-7%	-2%[59 µM]	-9%	.	-8%	.
CN(C)c1cccc(N=C2C=C(N3CCOCC3)CC(C)(C)C2)c1	-8%	3.2µM*	4%	24%	0%	-1
COc1ccc(C(=O)C[n+]2cc(Br)cc3ccccc32)cc1[N+](=O)[O-]	.	35µM*	.	4%	.	0
N#Cc1c[nH]n2c(=O)c3c(nc12)CCC3	2%	18µM*	-5%	-12%	15%[2.34 µM]	-2
Clc1ccc(-n2nnnc2-c2ccccc2)cc1	-12%	45µM*	-9%	-21%	-13%	1
COc1ccc(S(=O)(=O)Nc2c(C(=O)O)[nH]c3ccc(OC)cc23)c(OC)c1	.	2.2µM*	.	25µM*	.	5
O=C1/C(=C2\C(=O)N(Cc3ccc(F)cc3)c3ccccc32)SC(=S)N1CCS(=O)(=O)O	.	?	.	-11%	.	-8
CCN1CCN(C(=S)Nc2ccc3nc(N4CCN(CC)CC4)cc(C)c3c2)CC1	?	20µM*	?	6%	?	0
CN1CCN(CC(=O)n2c3c(c4ccccc42)CCCC3)CC1	-16%	40µM*	3%	-1%	-7%	-47*
Cc1ccc(CN(CCO)CCO)cc1	0%	-2%[59 µM]	0%	11%	5%	0
O=C1C2C3C=CC(O3)C2C(=O)N1CC(O)c1ccccc1 (centres undefined)	-15%	?	-8%	-17%	5%	0
CC(C)NC(=O)CN1CCC(c2nc3ccccc3[nH]2)CC1	.	24%	.	6%	.	.
C/C(=N/N1CCN(c2ccccc2)CC1)c1cccc([N+](=O)[O-])c1	?	25µM*	11%	8%	-26%	1
OCCN(CC#CC(O)(c1ccccc1)c1ccccc1)CCO	2%	32µM*	-1%	6%	3%	2
CCC/C=C1/CCCOC(C(=O)NCc2ccc(C)o2)(C(F)(F)F)C1 (centres undefined)	.	.	.	56µM*	.	-3
